{"source": "PubChem BioAssay (EPA / NIEHS)", "note": "The source made the active and inactive calls. Rule for the calls: active = hit-call score of the fitted dose curve at least 0.9, where 1 is the maximum; inactive = score below 0.9."}
{"experiment": "ATG_TA_CIS: Attagene CIS-FACTORIAL HepG2 Assay for human TA Basal Promoter (AID 2282964)", "details": "HepG2 Attagene CIS-factorial TA basal promoter reporter; actives raise or lower the signal", "in_short": "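Transient MRTU transfection of HepG2 preceded 24 h compound exposure. Reporter mRNA levels were then read by RT-PCR with capillary electrophoresis, and this background-control endpoint was fitted bidirectionally to DMSO.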"}
{"smiles": "Nc1ccc(-c2ccc(N)c(N)c2)cc1N", "outcome": "inactive"}
{"smiles": "CCOP(O)OCC", "outcome": "inactive"}
{"smiles": "C#CC1(O)CCCCC1", "outcome": "inactive"}
{"smiles": "O=c1[nH]c(Cl)c(Cl)cc1Cl", "outcome": "inactive"}
{"smiles": "CCC(C)c1cc(C(C)(C)C)cc(-n2nc3ccccc3n2)c1O", "note": "(stereo not drawn)", "outcome": "inactive"}
{"smiles": "[CH3][Sn]([Cl])([Cl])[Cl]", "outcome": "inactive"}
{"smiles": "Nc1c(Cl)c(Cl)c(Cl)c(Cl)c1Cl", "outcome": "inactive"}
{"smiles": "COC(=O)c1ccccc1S(=O)(=O)NC(=O)Nc1nc(C)cc(C)n1", "outcome": "inactive"}
{"smiles": "Nc1ccccc1C(=O)OCCc1ccccc1", "outcome": "inactive"}
{"smiles": "N#Cc1cccc(C#N)c1", "outcome": "inactive"}
{"smiles": "O=C(O)CCCc1ccc(N(CCCl)CCCl)cc1", "outcome": "inactive"}
{"smiles": "Nc1cc(Cl)cc(Cl)c1", "outcome": "inactive"}
{"smiles": "COc1ncc(F)c2nc(S(=O)(=O)Nc3c(F)cccc3F)nn12", "outcome": "inactive"}
{"smiles": "COC(C)(C)CCC[C@H](C)C/C=C/C(C)=C/C(=O)OC(C)C", "outcome": "inactive"}
{"smiles": "[CH3][Sn]([CH3])([Cl])[Cl]", "outcome": "inactive"}
{"smiles": "BrCBr", "outcome": "inactive"}
{"smiles": "CCc1cccc(C)c1N(C(=O)CCl)[C@@H](C)COC", "outcome": "inactive"}
{"smiles": "O=P1(NCCCl)OCCCN1CCCl", "note": "(stereo not drawn)", "outcome": "inactive"}
{"smiles": "CC(Cc1ccc(C(C)(C)C)cc1)CN1C[C@@H](C)O[C@@H](C)C1", "note": "(stereo partly drawn)", "outcome": "inactive"}
{"smiles": "O=C(O)c1cc[c]([Hg][Cl])cc1", "outcome": "inactive"}
{"smiles": "C[N+](C)(C)CC(=O)O", "outcome": "inactive"}
{"smiles": "O=S(=O)(c1ccccc1)c1ccccc1", "outcome": "inactive"}
{"smiles": "Clc1ccc(-c2ccccc2)cc1", "outcome": "inactive"}
{"smiles": "CN(C)C(=O)C(c1ccccc1)c1ccccc1", "outcome": "inactive"}
{"smiles": "C=CCc1ccc(OC(=O)Cc2ccccc2)c(OC)c1", "outcome": "inactive"}
{"smiles": "O=P(O)(Oc1ccccc1)Oc1ccccc1", "outcome": "inactive"}
{"smiles": "CC1CCCC1.[C-]#[O+].[C-]#[O+].[C-]#[O+].[Mn]", "outcome": "inactive"}
{"smiles": "O=C(O)COc1ccccc1", "outcome": "inactive"}
{"smiles": "[Cl][Sb]([Cl])[Cl]", "outcome": "inactive"}
{"smiles": "CCC(=O)c1ccc(Cl)cc1", "outcome": "inactive"}
{"smiles": "Cc1ccc(N(SC(F)(Cl)Cl)S(=O)(=O)N(C)C)cc1", "outcome": "inactive"}
{"smiles": "CC1(C)CC(=O)CC(C)(C)N1[O]", "outcome": "inactive"}
{"smiles": "SCc1ccco1", "outcome": "inactive"}
{"smiles": "O=CNC(N1CCN(C(NC=O)C(Cl)(Cl)Cl)CC1)C(Cl)(Cl)Cl", "note": "(stereo not drawn)", "outcome": "inactive"}
{"smiles": "Oc1cc(Cl)ccc1Cl", "outcome": "inactive"}
{"smiles": "O=[N+]([O-])c1cc(C(F)(F)F)c(Cl)c([N+](=O)[O-])c1Cl", "outcome": "inactive"}
{"smiles": "C[C@]12CCC(=O)C(O)=C1CC[C@@H]1[C@@H]2CC[C@]2(C)C(=O)CC[C@@H]12", "outcome": "inactive"}
{"smiles": "CSc1nc(N=[N+]=[N-])nc(NC(C)C)n1", "outcome": "inactive"}
{"smiles": "O=[N+]([O-])O.O=[N+]([O-])O.[Cd]", "outcome": "inactive"}
{"experiment": "ATG_TCF_b_cat_CIS: Attagene CIS-FACTORIAL HepG2 Assay for human T-Cell-Factor with beta-catenin (TCF/b-cat) (AID 2282965)", "details": "HepG2 TCF/beta-catenin cis-reporter transcription, actives raise or lower the signal", "in_short": "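Endogenous transcription factor activity is captured through cis-promoter reporter constructs transiently introduced into human HepG2 liver cells. Induced reporter mRNA is measured after 24 h and fitted bidirectionally relative to DMSO.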"}
{"smiles": "Nc1ccc(-c2ccc(N)c(N)c2)cc1N", "outcome": "inactive"}
{"smiles": "CCOP(O)OCC", "outcome": "inactive"}
{"smiles": "C#CC1(O)CCCCC1", "outcome": "inactive"}
{"smiles": "O=c1[nH]c(Cl)c(Cl)cc1Cl", "outcome": "inactive"}
{"smiles": "CCC(C)c1cc(C(C)(C)C)cc(-n2nc3ccccc3n2)c1O", "note": "(stereo not drawn)", "outcome": "inactive"}
{"smiles": "[CH3][Sn]([Cl])([Cl])[Cl]", "outcome": "inactive"}
{"smiles": "Nc1c(Cl)c(Cl)c(Cl)c(Cl)c1Cl", "outcome": "inactive"}
{"smiles": "COC(=O)c1ccccc1S(=O)(=O)NC(=O)Nc1nc(C)cc(C)n1", "outcome": "inactive"}
{"smiles": "Nc1ccccc1C(=O)OCCc1ccccc1", "outcome": "inactive"}
{"smiles": "N#Cc1cccc(C#N)c1", "outcome": "inactive"}
{"smiles": "O=C(O)CCCc1ccc(N(CCCl)CCCl)cc1", "AC50": "143 µM (active)"}
{"smiles": "Nc1cc(Cl)cc(Cl)c1", "AC50": "79 µM (active)"}
{"smiles": "COc1ncc(F)c2nc(S(=O)(=O)Nc3c(F)cccc3F)nn12", "outcome": "inactive"}
{"smiles": "COC(C)(C)CCC[C@H](C)C/C=C/C(C)=C/C(=O)OC(C)C", "outcome": "inactive"}
{"smiles": "[CH3][Sn]([CH3])([Cl])[Cl]", "outcome": "inactive"}
{"smiles": "BrCBr", "outcome": "inactive"}
{"smiles": "CCc1cccc(C)c1N(C(=O)CCl)[C@@H](C)COC", "outcome": "inactive"}
{"smiles": "O=P1(NCCCl)OCCCN1CCCl", "note": "(stereo not drawn)", "outcome": "inactive"}
{"smiles": "CC(Cc1ccc(C(C)(C)C)cc1)CN1C[C@@H](C)O[C@@H](C)C1", "note": "(stereo partly drawn)", "outcome": "inactive"}
{"smiles": "O=C(O)c1cc[c]([Hg][Cl])cc1", "outcome": "inactive"}
{"smiles": "C[N+](C)(C)CC(=O)O", "outcome": "inactive"}
{"smiles": "O=S(=O)(c1ccccc1)c1ccccc1", "outcome": "inactive"}
{"smiles": "Clc1ccc(-c2ccccc2)cc1", "outcome": "inactive"}
{"smiles": "CN(C)C(=O)C(c1ccccc1)c1ccccc1", "outcome": "inactive"}
{"smiles": "C=CCc1ccc(OC(=O)Cc2ccccc2)c(OC)c1", "outcome": "inactive"}
{"smiles": "O=P(O)(Oc1ccccc1)Oc1ccccc1", "outcome": "inactive"}
{"smiles": "CC1CCCC1.[C-]#[O+].[C-]#[O+].[C-]#[O+].[Mn]", "outcome": "inactive"}
{"smiles": "O=C(O)COc1ccccc1", "outcome": "inactive"}
{"smiles": "[Cl][Sb]([Cl])[Cl]", "AC50": "186 µM (active)"}
{"smiles": "CCC(=O)c1ccc(Cl)cc1", "outcome": "inactive"}
{"smiles": "Cc1ccc(N(SC(F)(Cl)Cl)S(=O)(=O)N(C)C)cc1", "AC50": "16.6 µM (active)"}
{"smiles": "CC1(C)CC(=O)CC(C)(C)N1[O]", "outcome": "inactive"}
{"smiles": "SCc1ccco1", "outcome": "inactive"}
{"smiles": "O=CNC(N1CCN(C(NC=O)C(Cl)(Cl)Cl)CC1)C(Cl)(Cl)Cl", "note": "(stereo not drawn)", "outcome": "inactive"}
{"smiles": "Oc1cc(Cl)ccc1Cl", "outcome": "inactive"}
{"smiles": "O=[N+]([O-])c1cc(C(F)(F)F)c(Cl)c([N+](=O)[O-])c1Cl", "AC50": "5.54 µM (active)"}
{"smiles": "C[C@]12CCC(=O)C(O)=C1CC[C@@H]1[C@@H]2CC[C@]2(C)C(=O)CC[C@@H]12", "outcome": "inactive"}
{"smiles": "CSc1nc(N=[N+]=[N-])nc(NC(C)C)n1", "outcome": "inactive"}
{"smiles": "O=[N+]([O-])O.O=[N+]([O-])O.[Cd]", "outcome": "inactive"}
